58 molecules from PubChem BioAssay AID1851 (National Center for Advancing Translational Sciences (NCATS), 2009) can be followed below.

The whole screen tested about 16,000 compounds, of which about 5,800 (36%) were called active. Not shown: some 23% with an inconclusive outcome. Calls come from the whole dose curve; as a rule, active = well fitted curve in the direction sought with a large enough effect; inconclusive = small, poorly fitted or top-dose-only effect, or effect the other way; inactive = no such curve, though single readings can be large or run the other way. This is one part of the list.
% is set by controls: 0 for no effect and ±100 for the full control effect.

The assay deals with Cytochrome P450 2C19 (Homo sapiens) (UniProt P33261). Kind of assay: Cytochrome panel assay with activity outcomes. The following applies: recombinant CYP, pro-luciferin dealkylation, luminescence, p450-cyp2c19; series mostly up to 57.1 µM.
Cytochrome P450 2C19 (Homo sapiens), sequence (P33261 whole entry, looked up): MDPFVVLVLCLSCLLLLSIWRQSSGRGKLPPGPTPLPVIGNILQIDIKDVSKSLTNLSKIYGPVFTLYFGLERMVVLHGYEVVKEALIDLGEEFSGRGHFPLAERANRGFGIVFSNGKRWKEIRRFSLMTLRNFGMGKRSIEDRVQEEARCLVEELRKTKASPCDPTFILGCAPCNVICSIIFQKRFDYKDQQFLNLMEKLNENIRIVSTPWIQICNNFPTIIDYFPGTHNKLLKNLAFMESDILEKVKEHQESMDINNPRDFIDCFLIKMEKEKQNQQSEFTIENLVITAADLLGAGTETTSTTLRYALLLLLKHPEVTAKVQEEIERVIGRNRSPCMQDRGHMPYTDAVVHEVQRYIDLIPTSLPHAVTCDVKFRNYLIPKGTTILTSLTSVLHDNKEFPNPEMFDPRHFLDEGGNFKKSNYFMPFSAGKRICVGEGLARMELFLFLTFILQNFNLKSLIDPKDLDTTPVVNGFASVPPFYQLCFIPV
`CCCCOc1cc(C[C@@H]2CNC(=O)N2)ccc1OC`: the AC50 (in general, the midpoint of the concentration-response curve, whichever way the signal moves) was “inactive”. The same measure, in the same setting: then `COc1ccc(CCC(C)NC2C3CC4CC(C3)CC2C4)cc1` (stereo not drawn), with 25.1 µM (active); and `CCCCN1C(=O)CC(Sc2ccccc2C(=O)O)C1=O` (stereo not drawn), with “inactive”; and `CCc1cc2c(=O)c(-c3nc4ccccc4[nH]3)coc2cc1OC(=O)N1CCOCC1`, with 15.8 µM (active). On the same count and under the same terms, the entry for `COc1ccccc1N1CCN(CCN2C(=O)CC3(CCCC3)CC2=O)CC1` is “inactive”; for `CC1=NNC(=O)C1CCC(=O)N/N=C\c1ccccc1[N+](=O)[O-]` (stereo not drawn) it is “inactive”; for `CC(=O)OCC(=O)[C@@]1(O)CC[C@@H]2[C@H]3CCC4=CC(=O)C=C[C@]4(C)[C@]3(F)[C@@H](O)C[C@@]21C` it is “inactive”. The same measure, in the same setting: the figure for `O=C(CN(c1ccccc1)S(=O)(=O)c1ccccc1)NCCSCc1ccco1` is 8.91 µM (active); for `COc1cc(OC)c(C(=O)CCCCN2CCC3(CC2)NC(=O)NC3=O)cc1NS(=O)(=O)c1ccc(C(F)(F)F)cc1` it is “inactive”; for `Cn1c(=O)c(-c2cccs2)nc2cnc(N3CCNCC3)nc21` it is “inactive”. Regarding `COCCn1c(=O)c(-c2cc(F)cc(F)c2)nc2cnc(N3CCN(C)CC3)nc21`, the AC50 entry is “inactive”.

`Nc1nc(Nc2ccccc2)nc2c1ncn2[C@@H]1O[C@@H](CO)[C@H](O)[C@@H]1O`: the AC50 entry was “inactive”.

For the molecule `CCCCNC(=S)NNC(=O)c1csc2c1CCC(C)C2` (stereo not drawn), the AC50 is 3.98 µM (active). For the molecule `Nc1nc(-c2cc(-c3cccc4ccccc34)nc(N)n2)cc(-c2cccc3ccccc23)n1`, the activity, negative = inhibition was 11.9% [at 11.4 µM] (inactive). On to `c1ccc(CSc2nnc3c4ccccc4c4ccccc4c3n2)cc1`, for which the activity, negative = inhibition is -34.7% [at 11.4 µM] (inactive). For the molecule `Oc1c(Br)cc(CN(Cc2cc(Br)c(O)c(Br)c2)C2CCCCC2)cc1Br`, the activity, negative = inhibition was -5.38% [at 11.4 µM] (inactive). For the molecule `CC(C)(C)NC[C@@H](O)c1ccc(O)c(CO)n1`, the activity, negative = inhibition was 27.5% [at 11.4 µM] (inactive).

For `COc1ccc(C(=O)N2CCC3(CCN(Cc4ccccc4OC)CC3)CC2)cc1`, the AC50 result is “inactive”. On the same count and under the same terms, the entry for `Nc1cc(=O)[nH]c(SCC(=O)Nc2ccc(S(=O)(=O)N3CCOCC3)cc2)n1` is “inactive”; for `Cn1c(SCc2nnc(-c3ccc(F)cc3)o2)nnc1C1COc2ccccc2O1` (stereo not drawn) it is 17.8 µM (active).

In the case of `O=C(NCc1ccccc1Cl)C1CCN(S(=O)(=O)N2CCC3(CC2)OCCO3)CC1`, the AC50 was 22.4 µM (active). On to `CCCCc1cc2ccccc2c(OCCN(C)C)n1`, for which the activity, negative = inhibition was -31.4% [at 25.6 µM] (inactive).

In the case of `CN(C)C(=O)c1ccc(-c2nccc(NCc3ccccc3)n2)cc1`, the AC50 result is “inactive”. `Cn1c(N)c(C(=O)CSc2ccc3c(c2)OCCO3)c(=O)n(C)c1=O`: the AC50 is 5.62 µM (active). The same measure, in the same setting: the entry for `COc1ccc(NC(=O)N2CC[C@@]3(CCCN(C(=O)c4cnccn4)C3)C2)cc1` is “inactive”. On the same count and under the same terms, the entry for `NC(=Nc1ccccc1)NC(=O)c1nc(Cl)c(N)nc1N` is “inactive”. For `O=C(Nc1ccccc1)[C@@]12C[C@@H]1/C(=N/O)c1ccccc1O2`, the AC50 is 10 µM (active).

Turning to `O=S(=O)(c1ccccc1)N1CCC2(CCCN(c3ncccn3)C2)CC1`, the AC50 was 0.398 µM (active). As to `CC(=O)OCC1=C(C(=O)O)N2C(=O)[C@@H](NC(=O)CSc3ccncc3)[C@@H]2SC1`, the AC50 entry is “inactive”. The same measure, in the same setting: then `CCCCOc1ccc(C(=O)N/C(=C\c2ccc(OC)cc2)C(=O)OCc2ccco2)cc1`, with 3.98 µM (active). As to `CC(C)CO/N=C1/C[C@@H](O)[C@@H](O)[C@@H]2[C@@H]3C(=O)N(C[C@@H]4CCCO4)C(=O)[C@H]3CC[C@@H]12`, the activity, negative = inhibition was -18.3% [at 11.4 µM] (inactive).

Take `Cc1cccc(CNc2ncncc2-c2cccnc2)c1`: the AC50 was 10 µM (active).

Consider `O=C(CCCCCN1C(=O)c2ccccc2C1=O)NCc1ccccn1`, for which the AC50 entry was “inactive”.

Turning to `COc1cc2c(cc1OC)CN(C(=S)Nc1ccccc1)CC2`, the AC50 was 2.51 µM (active). Still for that read-out and setting: then `CC(Sc1nc(-c2ccccc2)cc(C(F)(F)F)n1)C(=O)N1CCCCC1` (stereo not drawn), with 10 µM (active); and `OC[C@@H]1O[C@@H](n2cnc3c(NC4CCCC4)ncnc32)[C@@H](O)[C@H]1O`, with “inactive”. Still for that read-out and setting: the figure for `CO/N=C\[C@@H](NS(=O)(=O)c1ccc(C)cc1)[C@H](C)/C=C\CC(=O)OC` is 3.16 µM (active); for `O=C(c1cnccn1)N1CCC[C@@]2(CCN(C(c3ccccc3)c3ccccc3)C2)C1` it is “inactive”. Same read-out and setting: then `CCCCCCCCCCCCCCCC(=O)NC(C)C`, with “inactive”. For `O=C1C=C(NCCc2cc(Br)c(O)c(Br)c2)C(=O)c2ncccc21`, the half-maximal activity concentration (AC50) is 0.501 µM (active). The same measure, in the same setting: the figure for `CC1(C(=O)CSc2nc3ccccc3s2)CCC(=O)O1` (stereo not drawn) is 11.2 µM (active); for `O=C(CC(c1ccccc1)c1ccccc1)Nc1ccc2c(c1)OCCO2` it is 2.82 µM (active). Regarding `CCCC1C(=O)N(c2ccccc2)C1c1ccccc1` (stereo not drawn), the AC50 was 4.47 µM (active). In the case of `C=CC[C@@H]1C=C[C@H](Oc2ccc(C)cc2)[C@H](COC(=O)NCc2cccc3ccccc23)O1`, the AC50 was 1.26 µM (active). On the same count and under the same terms, then `CC(C)[C@@H]1NC(=O)[C@H](CCCCN)NC(=O)[C@H](Cc2c[nH]c3ccccc23)NC(=O)[C@H](Cc2ccc(O)cc2)NC(=O)[C@H](C)N(C)C(=O)[C@H](Cc2ccccc2)NC1=O`, with “inactive”; and `O=c1c(-c2cccc(F)c2)nc2cncnc2n1-c1ccccc1`, with 15.8 µM (active). On to `COc1nc(OCCNC(C)=O)nc(N(C)C)n1`, for which the AC50 result is “inactive”. `CCN(CC)C(=O)CSc1nc(O)cc(=O)n1CC`: the AC50 entry was “inactive”. On to `CSc1ccccc1NC(=O)CSCc1ccc(C)cc1`, for which the AC50 was 1.78 µM (active).

Take `O=S(=O)(NCc1cc(-c2ccccc2Cl)no1)c1ccccc1`: the AC50 is 0.158 µM (active). On the same count and under the same terms, the figure for `Cc1ccc(-c2nn(-c3ccccc3)cc2/C=N/NS(=O)(=O)c2ccccc2)cc1` is 8.91 µM (active); for `COc1cccc2c1[C@@H]1CN(CCCCn3c(=O)[nH]c4c(sc5ncc(-c6ccccc6)nc54)c3=O)C[C@H]1CO2` it is “inactive”; for `CCOCCCNC(=O)CCS(=O)(=O)Cc1ccc(C)cc1` it is “inactive”. Take `CC1CCC(=NNC(=O)Cc2ccccc2)CC1` (stereo not drawn): the AC50 is 25.1 µM (active). The same measure, in the same setting: then `C[C@@H](C(=O)NCCc1c[nH]c2ccccc12)[C@H]1C[C@]1(C)[C@H](NC(=O)OCc1ccccc1)c1ccccc1`, with 2.51 µM (active); and `c1ccc2c(Nc3ccncc3)nc(-c3ccoc3)nc2c1`, with 20 µM (active).

Consider `Cc1cc2ccccc2n1CCNC(=O)C1CCCC1`, for which the AC50 is 1.26 µM (active). In the case of `CCCS(=O)(=O)N1CCCC(C(=O)N2CCN(C(=O)OCC)CC2)C1` (stereo not drawn), the AC50 result was “inactive”.
